Counter-ions that a name gives are not always drawn.
Legend:
Assay in all cases: Euclidean distance of Cell Painting phenotypic profile (signed KS, 77 features) to DMSO centroid (dimensionless distance); 5 or 10 uM (library dependent); higher = stronger phenotypic change vs DMSO (phenoactivity)
Conditions in all cases: 48 h
786-O = system: 786-O
Method in brief: (§1)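 At 10 or 5 uM, as set by the library, and 0.1% DMSO final, compounds were applied for 48 h to five cancer lines and one healthy fibroblast line. Stained cells were imaged confocally at 20X in 9 fields per well, and Harmony extracted 77 features scored as signed Kolmogorov-Smirnov statistics against vehicle wells on the same plate. Profiles underwent plate-position correction, correlation weighting and replicate averaging at the top dose. Phenoactivity is the Euclidean distance from each such profile to the median vehicle profile.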

A549 = system: A549
Method in brief: as §1

DU145 = system: DU145
Method in brief: as §1

FB = system: FB
Method in brief: as §1

HEPG2 = system: HEPG2
Method in brief: as §1

OVCAR4 = system: OVCAR4
Method in brief: as §1

Row | SMILES | Euclidean distance (786-O) | Euclidean distance (A549) | Euclidean distance (DU145) | Euclidean distance (FB) | Euclidean distance (HEPG2) | Euclidean distance (OVCAR4)
1 | CCN1CC(CCN2CCOCC2)C(c2ccccc2)(c2ccccc2)C1=O (centres undefined) [Doxapram HCl] | 0.672 | 0.512 | 0.481 | 0.699 | 0.498 | 0.962
2 | CNCc1ccc(C)c(NC(=O)c2ccc(Nc3nc(-c4ccccc4)c4ccccc4n3)cc2)c1 | 5.12 | 4.68 | 3.37 | 4.9 | 5.84 | 4.54
3 | O=C(O)C(=O)O.[NH-][C@@H]1CCCC[C@H]1[NH-].[Pt+2] [Oxaliplatin] | 3.37 | 3.26 | 1.5 | 2.95 | 3.19 | 3.47
4 | CCCc1nc(C)c2c(=O)nc(-c3cc(S(=O)(=O)N4CCN(CC)CC4)ccc3OCC)[nH]n12 [Vardenafil HCl Trihydrate] | 1.18 | 0.732 | 1.26 | 1.02 | 0.77 | 0.83
5 | O=C1CCC(N2C(=O)c3ccccc3C2=O)C(=O)N1 (centres undefined) [Thalidomide] | 1.48 | 0.846 | 0.603 | 1.22 | 0.461 | 1.67
6 | CC1(C)CCC(c2ccc(Cl)cc2)=C(CN2CCN(c3ccc(C(=O)NS(=O)(=O)c4ccc(N[C@H](CCN5CCOCC5)CSc5ccccc5)c(S(=O)(=O)C(F)(F)F)c4)cc3)CC2)C1 [ABT-263 (Navitoclax)] | 1.75 | 2.22 | 1.24 | 1.16 | 1.25 | 0.98
7 | COc1ccc(-c2cc(=O)c3c(O)cc(O[C@@H]4O[C@H](CO[C@@H]5O[C@@H](C)[C@H](O)[C@@H](O)[C@H]5O)[C@@H](O)[C@H](O)[C@H]4O)cc3o2)cc1O [Diosmin] | 0.665 | 0.621 | 1.01 | 0.778 | 0.671 | 0.702
8 | O=C(Nc1ccc(Cl)cc1)Nc1ccc(Cl)c(Cl)c1 [Triclocarban] | 2.18 | 3.14 | 1.62 | 1.74 | 3.53 | 2.98
9 | CCCS(=O)(=O)Nc1ccc(F)c(C(=O)c2c[nH]c3ncc(-c4ccc(Cl)cc4)cc23)c1F [Vemurafenib (PLX4032. RG7204)] | 1.14 | 1.53 | 1.68 | 1.23 | 2.32 | 1.06
10 | FC(F)c1nc2ccccc2n1-c1nc(N2CCOCC2)nc(N2CCOCC2)n1 | 2.56 | 3.64 | 3.69 | 2.87 | 2.24 | 3.13
11 | C[C@H](NC(=O)C(=O)Nc1ccccc1C(C)(C)C)C(=O)N[C@@H](CC(=O)O)C(=O)COc1c(F)c(F)cc(F)c1F [Emricasan] | 1.44 | 0.567 | 0.769 | 0.936 | 0.32 | 0.99
12 | CC1C(=O)OC2C(O)C34C5CC(C(C)(C)C)C36C(OC(=O)C6O)OC4(C(=O)O5)C12O (centres undefined) [Ginkgolide B] | 0.999 | 1.63 | 0.921 | 1.25 | 2.11 | 1.3
13 | CC(C)NCC(O)COc1cccc2[nH]c3ccccc3c12 (centres undefined) [Carazolol] | 1.27 | 0.789 | 1.12 | 0.974 | 1.07 | 1.31
14 | C[C@H]1CNCCCN1S(=O)(=O)c1cccc2cncc(F)c12 [Ripasudil (K-115) hydrochloride dihydrate] | 2.28 | 0.784 | 2.78 | 2.01 | 1.34 | 1.12
15 | CC(C)NC[C@H](O)COc1ccc(CCOCC2CC2)cc1 [Levobetaxolol HCl] | 1.03 | 0.954 | 0.622 | 0.99 | 0.412 | 0.877
16 | CONC(=O)c1ccccc1Nc1cc(Nc2cc(C)nn2C(C)C)ncc1Cl | 1.35 | 1.28 | 1.33 | 2.01 | 0.825 | 1.5
17 | COc1ccc2cc3[n+](cc2c1OC)CCc1cc2c(cc1-3)OCO2 [Berberine Sulfate] | 1.66 | 2.46 | 1.4 | 2.36 | 1.68 | 2.08
18 | COc1cccc2c1C(=O)c1c(O)c3c(c(O)c1C2=O)C[C@@](O)(C(=O)CO)C[C@@H]3O[C@H]1C[C@H](N)[C@H](O)[C@H](C)O1 [Doxorubicin (Adriamycin)] | 4.79 | 5.36 | 4.79 | 5.17 | 4.55 | 5
19 | CS(=O)(=O)c1ccc([C@@H](O)[C@@H](CO)NC(=O)C(Cl)Cl)cc1 [Thiamphenicol] | 1.41 | 0.742 | 0.68 | 1.08 | 0.983 | 1.15
20 | CN(C)C(=O)N[C@H]1CC[C@H](CCN2CCN(c3cccc(Cl)c3Cl)CC2)CC1 [Cariprazine HCl] | 1.25 | 1.41 | 1.47 | 1.58 | 1.63 | 0.982
21 | C[C@H](O)[C@H](O)[C@H]1CNc2[nH]c(N)nc(=O)c2N1 [Sapropterin Dihydrochloride] | 0.821 | 0.501 | 0.871 | 0.819 | 0.542 | 0.643
22 | CCCCC(C)(O)C/C=C/[C@H]1[C@H](O)CC(=O)[C@@H]1CCCCCCC(=O)OC (mixture of isomers) [Misoprostol] | 1.2 | 0.849 | 1.06 | 1.07 | 0.553 | 1.08
23 | CN1CCC(=C2c3ccccc3C=Cc3ccccc32)CC1 [Cyproheptadine HCl] | 1.25 | 0.786 | 1.84 | 2.04 | 2.64 | 1.39
24 | Cc1[nH]c(/C=C2\C(=O)Nc3ccccc32)c(C)c1CCC(=O)O [TSU-68 (SU6668. Orantinib)] | 0.704 | 0.699 | 0.85 | 0.825 | 0.787 | 0.814
25 | CCn1c(=O)c(-c2cc(NC(=O)Nc3ccccc3)c(F)cc2Br)cc2cnc(NC)cc21 | 1.21 | 1.59 | 1.77 | 2.62 | 1.61 | 1.1
26 | CC(C)(CO)[C@@H](O)C(=O)NCCC(=O)O [D-Pantothenate Sodium] | 1.18 | 0.904 | 1.05 | 1.15 | 0.523 | 1.33
27 | CC(C)OC(=O)[C@H](C)N[P@](=O)(OC[C@H]1O[C@@H](n2ccc(=O)[nH]c2=O)[C@](C)(F)[C@@H]1O)Oc1ccccc1 [Sofosbuvir (PSI-7977. GS-7977)] | 1.34 | 0.693 | 1.07 | 0.694 | 0.59 | 1.01
28 | O=C(CCCCCCC(=O)Nc1ccccc1)NO [Vorinostat (SAHA. MK0683)] | 3.44 | 2.96 | 3.15 | 3.77 | 3.15 | 2.85
29 | CCCC(C)NC(=O)c1ccc(Cl)c(Cl)c1 (centres undefined) | 0.75 | 0.663 | 0.911 | 1.24 | 0.75 | 0.568

Reference: the supplement of paper PMC10127200
